# High-throughput results deposited in PubChem BioAssay by National Center for Advancing Translational Sciences (NCATS).
# The sample as a whole holds a higher share of hits than the screen did.
# Shiga inhibitor: A qHTS for Small Molecule Inhibitors of Shiga Toxin; hit rate 9.2% among 290,000; Vero cells, Shiga toxin protein synthesis inhibition reporter; inhibition, % at 38.7 µM; in the data active = inhibition mostly above about 28%, no sharp cut-off; inactive = mostly below about 43%
# LmPK inhibitor: qHTS Assay for Inhibitors of Leishmania Mexicana Pyruvate Kinase (LmPK); AID 1721, 2009; hit rate 0.37% among 290,000; Potency, µM (series often up to 57.5 µM), actives largely listed as inhibitors; purified LmPK, Kinase-Glo ATP luminescence, 1 h
# Target sequence (Q27686 whole entry, looked up): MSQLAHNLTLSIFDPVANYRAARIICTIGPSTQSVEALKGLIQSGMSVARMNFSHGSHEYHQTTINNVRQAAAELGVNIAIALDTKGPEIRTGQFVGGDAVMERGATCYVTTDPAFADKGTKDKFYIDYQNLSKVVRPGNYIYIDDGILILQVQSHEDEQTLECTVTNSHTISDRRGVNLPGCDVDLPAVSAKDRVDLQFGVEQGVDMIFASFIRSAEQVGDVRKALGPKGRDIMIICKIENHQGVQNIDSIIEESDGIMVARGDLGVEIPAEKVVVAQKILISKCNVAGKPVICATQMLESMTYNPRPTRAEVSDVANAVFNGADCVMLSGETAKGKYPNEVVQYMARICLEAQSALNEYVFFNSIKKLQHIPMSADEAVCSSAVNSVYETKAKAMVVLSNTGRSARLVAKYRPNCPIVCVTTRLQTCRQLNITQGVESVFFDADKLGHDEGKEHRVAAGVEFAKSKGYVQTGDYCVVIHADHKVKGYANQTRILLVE
#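 ATP generated from ADP (0.1 mM) and PEP (0.5 mM) by 0.1 nM LmPK over 1 h at room temperature (pH 7.2 imidazole buffer) was detected by coupled luciferase luminescence. Values were normalized to uninhibited and no-enzyme wells.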
# CHX counter: Cycloheximide Counterscreen for Small Molecule Inhibitors of Shiga Toxin | AID 2314, 2010 | max response, % | cell reporter, cycloheximide protein synthesis inhibition counterscreen | hit rate 12% among 300,000; in the data active = max response mostly above about 13%, no sharp cut-off; inactive = mostly below about 14%; note: read at 38.3 µM for the half of the compounds with a filed dose
# Tb PYK inh: qHTS of Trypanosoma Brucei Inhibitors; TbPYK enzyme, Kinase-Glo Plus ATP luminescence, 45 min; Potency, µM (top dose mostly 76.8 µM), most hits filed as inhibitors; pyruvate kinase (Trypanosoma brucei), Q57TT1; hit rate 0.12% among 410,000; note: nearly all actives have a fitted effect of over 50% in size
#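 TbPYK + substrate in 50 mM TEA pH 7.2, 100 mM KCl, 10 mM MgCl2, 0.05% BSA, 0.01% Tween-20; cpd pinned; ADP 130 uM final; 45 min RT; Kinase-Glo Plus 10 min; luminescence endpoint.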
# Sm TGR block: qHTS Assay for the Inhibitors of Schistosoma Mansoni Peroxiredoxins; Schistosoma mansoni thioredoxin glutathione reductase (TGR), Q962Y6; purified TGR, DTNB reduction, TNB absorbance 405 nm; Potency, µM (titrated, usually from 114 µM), usual class: inhibitors; hit rate 3% among 360,000; AID 485364, 2010; note: nearly all actives have a fitted effect of over 60% in size
#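 First, TGR (20 nM dispensed) and NADPH were mixed with compound. Second, a 15 min room-temperature incubation followed. Third, further NADPH and then DTNB were added to start the reaction. Finally, TNB absorbance was monitored kinetically.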
# FBPA Giardia inh: qHTS Assay for Inhibitors of Fructose-1,6-bisphosphate Aldolase from Giardia Lamblia; A8B2U2; Potency, µM (doses to about 59.6 µM), usual class: inhibitors; purified Giardia FBPA; hit rate 0.71% among 290,000; note: nearly all actives have a fitted effect of over 55% in size
#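 40 nM FBPA preincubated 10 min at RT with compound (up to 57.5 uM final), then substrate plus GAPDH/TPI/NAD/arsenate coupling and diaphorase/resazurin added. Fluorescence read after 20 min at RT, 525/598 nm.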
# A number is an active result; - = inactive; ? = inconclusive; . = not tested or not shown; [ ] = dose if it differs, or a comment. Unless noted, calls come from the whole dose curve; as a rule, active = well fitted curve in the direction sought with a large enough effect; inconclusive = small, poorly fitted or top-dose-only effect, or another doubt; inactive = no such curve, though single readings can be large; an effect the other way counts as inactive or inconclusive.
SMILES,Shiga inhibitor,LmPK inhibitor,CHX counter,Tb PYK inh,Sm TGR block,FBPA Giardia inh
COc1cccc(/C=C2\C(=O)C(=O)c3ccccc32)c1,-,-,21,?,-,-
COc1ccc(OCC(O)CN(CC(O)COc2ccc(OC)cc2)c2cccc(O)c2)cc1 (stereo not drawn),-,-,18.7,-,-,.
CCN(C(=O)COC(=O)/C=C/c1ccco1)c1c(N)n(Cc2ccccc2)c(=O)[nH]c1=O,.,.,.,-,20µM,.
CCN(C(=O)COC(=O)/C=C/c1ccc(OC)c(OC)c1)c1c(N)n(Cc2ccccc2)c(=O)[nH]c1=O,.,.,.,-,.,.
COc1cccc(CNc2ccc3c(c2)ncn3C(C)C)c1OC,162,-,44,-,-,?
Cc1cc2nc(C3CCCN(C(=O)NCc4ccccc4)C3)[nH]c2cc1C (stereo not drawn),-,-,34.5,-,-,.
CCOCCCNC(=O)C1CCN(c2cc(C)nc3c(-c4ccc(Cl)cc4)c(C)nn23)CC1,.,.,.,-,-,.
Cc1cc(N=Nc2ccc(C)c(N=Nc3cc(C)c(N)cc3N)c2)c(N)cc1N,76,20µM,62,-,-,?
N=c1oc2ccccc2cc1C(=O)Nc1ccccc1,116.4,-,45.7,-,-,-
Cc1nn(C)c(C(=O)Nc2ccc3c(c2)OCO3)c1[N+](=O)[O-],-,-,21,-,-,.
O=C(N=C1SC2CS(=O)(=O)CC2N1c1ccc(Cl)cc1Cl)C1CC1 (stereo not drawn),-,-,-,-,-,-
C[N+]1(C)[C@@H]2CC[C@H]1CC(OC(=O)[C@@H](CO)c1ccccc1)C2 (stereo partly drawn),-,-,-,-,8.91µM,-
COc1cccc(/C=C/C(=O)c2ccc(C)c([N+](=O)[O-])c2)c1,-,-,-,-,-,-
CC(=O)N1CCN(c2ccc(NC(=O)/C=C/c3ccccc3)cc2)CC1,-,-,-,-,-,-
O=C(OCc1nnc(-c2ccc(Cl)cc2)o1)c1ccc(O)cc1,28,-,19,-,-,-
O=C(COc1ccc(F)cc1)c1c(O)cc(O)cc1O,118.7,-,48.1,-,-,-
COc1ccccc1CCNC(=O)CSc1ccc(-c2ccco2)nn1,-,-,-,-,3.5µM,?
C=CCc1ccccc1OCc1nc2ccccc2n1CC,.,.,.,-,-,.
O=C(Oc1ccc(F)cc1)c1nc(SCc2ccc(F)cc2)ncc1Cl,.,.,.,-,-,.
CS(=O)(=O)c1ccc(C(=O)OCc2nnc(-c3ccc(Cl)cc3)o2)cc1[N+](=O)[O-],-,-,-,-,2.5µM,-
CC(=O)Nc1ccc(S(=O)(=O)N2CCC(n3c(C)nc4cccnc43)CC2)cc1,.,.,.,-,-,.
CCc1nc2oc3ccccc3c(=O)c2c(=O)n1-c1ccccc1,64.9,-,44.0,-,-,-
COc1ccc(NS(=O)(=O)c2ccc(N3CCCCS3(=O)=O)cc2)cc1Cl,.,.,.,-,-,.
COc1ccccc1-c1nc(S(=O)(=O)c2ccc(Cl)cc2)c(N(C)C)o1,-,-,-,-,?,-
CCCSc1ncc(Cl)c(C(=O)Nc2sc(C(C)=O)c(C)c2C(=O)OCC)n1,.,.,.,-,-,.
SMILES,Shiga inhibitor,LmPK inhibitor,CHX counter,Tb PYK inh,Sm TGR block,FBPA Giardia inh
CCCc1nc2oc3ccccc3c(=O)c2c(=O)n1-c1ccc(C)cc1,66.4,-,36.0,-,-,-
COc1ccc(CCC(=O)Nc2ncc(C)s2)cc1,35.3,-,16.9,-,-,-
Cc1ccc(-n2c(C(C)C)nc3oc4ccccc4c(=O)c3c2=O)cc1,63.3,-,29.2,-,-,-
Cc1cc(NC(=O)CS(=O)(=O)c2ccc(Cl)cc2)no1,-,-,-,-,-,.
NC(=Nc1ccc(Br)cc1)c1ccccc1,76.0,-,19.7,-,-,-
O=c1c2ccccc2nnn1CSc1ccc2ccccc2n1,-,-,-,-,-,-
Cc1ccc(Cl)cc1-n1ncc2c(Nc3ccc4c(c3)OCCO4)ncnc21,.,.,.,-,-,.
Cc1cnc(NC(=O)COc2ccc3c(c2)CCC3)s1,61.1,-,59.7,-,-,.
O=c1c2ccccc2nnn1CSc1nnc(Nc2ccccc2)s1,-,-,-,-,-,-
CC(=O)c1ccc(NC(=S)Nc2cccc3cnccc23)cc1,47,-,36,-,20µM,2µM
CC(C)[C@H](NC(=O)CCCn1nnc2ccccc2c1=O)C(=O)O,-,-,-,-,40µM,-
CC(C)(C)c1ccc(-c2cc(C(=O)NNC(=O)Nc3ccccc3)c3ccccc3n2)cc1,-,-,22,-,-,-
Cc1nnsc1C(=O)NNc1ccc(C(C)(C)C)cc1,-,-,-,-,35µM,-
CSCC[C@H](NC(=O)[C@@H]1CCCN1C(=O)CNC(=O)[C@H](CCCCN)NC(=O)[C@H](Cc1cnc[nH]1)NC(=O)[C@H](CO)NC(=O)[C@H](CC(C)C)NC(=O)[C@H](CCCN=C(N)N)NC(=O)[C@@H]1CCCN1C(=O)[C@H](CCCN=C(N)N)NC(=O)[C@@H]1CCC(=O)N1)C(=O)N1CCC[C@H]1C(=O)N[C@@H](Cc1ccccc1)C(=O)O,-,.,-,.,.,-
Cn1c(CNC2CCCCC2)nc2ccccc21,-,-,-,-,.,-
O=C(CSc1nnc(-c2ccccc2F)o1)N1CCc2ccccc21,.,.,.,-,-,.
O=C1CC(N2CCN(c3ccccc3F)CC2)C(=O)N1c1ccc(F)cc1 (stereo not drawn),.,.,.,-,.,.
CCCn1c(COc2ccccc2)nc2ccccc21,-,-,8.3,-,-,-
c1ccc(NC2=NCCCS2)cc1,-,-,-,-,-,-
Cc1cc(C)c(C(=O)CC(=O)c2ccccc2Cl)c(O)c1,-,-,22,-,-,-
O=C(Nc1ccc(C(=O)N2CCCCC2)cc1)C1=CSCCO1,84,?,28,-,-,.
Cc1ccc2c(CN3CCCc4ccccc43)cc(=O)oc2c1C,-,-,27.0,-,?,-
COc1ccc(-c2cc(C(C)=O)c(C)n2CCC(=O)Nc2cc(Cl)ccc2C)cc1,.,.,.,-[15.4 µM],-,.
COc1ccc(-c2nnc(SCC(C)C)o2)cc1,55.4,-,58.4,-,-,-
O=C(Nc1ccc2c(c1)N(C1CCCC1)C(=O)c1ccccc1S2)c1ccc(F)cc1,.,.,.,-,-,.
CCCn1nc(NC(=O)c2ccco2)c2cc3ccc(C)cc3nc21,-,-,-,-,?,-
COc1ccc(C(=O)NC(=S)NCCO)cc1Br,-,-,16.4,-,-,-
O=C(O)[C@H](Cc1c[nH]c2ccccc12)N1C(=O)C2=CCCC=C2C1=O,-,.,-,.,.,-
Cc1cccc(NC(=O)CSc2ccc(-c3ccco3)nn2)c1C,-,-,-,?,-,-
COc1ccc(C=C2SC(=O)NC2=O)cc1OC,.,.,.,-,.,.
